Results filed as inconclusive are left out. A call without a number means that no potency is given here. Unmarked numbers belong to inactive results. Activity calls are given as the source filed them. Calls follow the shape of the dose curve; as a rule, active = well fitted cell-killing curve with a large enough effect in the repeat runs; inconclusive = weak or mixed curves, or effect the other way; inactive = flat fitted curve, though single readings scatter.

The experiment can be described thus: qHTS assay to identify small molecule that activate the aryl hydrocarbon receptor (AhR) signaling pathway - cell viability counter screen (AID 743086).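 Also: HepG2 liver cells carrying the AhR DRE luciferase reporter; nearly all actives have a fitted effect of over 45% in size.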 To be noted: HepG2-AhR-luc viability, CellTiter-Fluor, 24 h; series mostly up to 70.3 µM. From the text:
U.S. Tox21 Program National Center for Advancing Translational Sciences [NCATS] NIH Chemical Genomics Center [NCGC] U.S. Environmental Protection Agency [EPA] National Institutes of Environmental Health Sciences [NIEHS] National Toxicology Program [NTP] U.S. Food and Drug Administration [FDA] Tox21 Assay overview: The Aryl hydrocarbon Receptor (AhR), a member of the family of basic helix-loop-helix transcription factors, is crucial to adaptive responses to environmental changes. AhR mediates cellular responses to environmental pollutants such as aromatic hydrocarbons through induction of phase I and II enzymes but also interacts with other nuclear receptor signaling pathways A cell based HepG2-AhR-luc assay (HG2L7.5c1 cell line, developed by Dr. Michael S. Denison, University of California at Davis) was used to assess the activation of AhR. HepG2 (human hepatocellular carcinoma) cells were stably transfected with an Ah receptor-responsive firefly luciferase reporter gene plasmid containing 20 dioxin responsive elements and luciferase reporter gene. Increased luciferase activity can be used to identify the compounds that induce AhR activation. The cytotoxicity of the compounds screened against the HepG2-AhR-luc cell line was tested in parallel by measuring the cell viability using CellTiter-Fluor assay in the same wells.
Tox21 Assay Protocol Summary: 4000 cells in 5 uL/well were dispensed into white wall/solid bottom 1536-well plates using a Multidrop Combi (Thermo Fisher Scientific Inc., Waltham, MA) dispenser. After the assay plates were incubated at 37C for 5 h, 23 nL of compound or DMSO vehicle was transferred to the assay plates by a pintool station (Kalypsys, San Diego, CA). The plates were incubated at 37C for 24 hr. For cell viability measurement, 1 ul/well of CellTiter-Fluor reagent (Promega, Madison, WI) was added into the assay plates using a Flying Reagent Dispenser (FRD) (Aurora Discovery, CA),and then the assay plates were incubated at 37C for 30 min. The fluorescence intensity in the plates was measured using a ViewLux plate reader (PerkinElmer, Shelton, CT), followed by the addition of 4 uL of ONE-Glo Luciferase Assay reagent (Promega) using an FRD (Aurora Discovery). After the assay plates were incubated at room temperature for 30 min, luminescence intensity was measured using a ViewLux plate reader (Perkin Elmer).
On the technique in general: qHTS replaces the single test concentration by a dilution series.
Turning to `CC(C)CC(=O)O`, the Potency entry is “inactive”.
Same read-out and setting: to `C=COCCOCCOCCOC=C` belongs “inactive”; to `CC(=O)NCc1c(I)c(NC(C)=O)c(I)c(C(=O)O)c1I`, “inactive”; to `C=C(C)C(=O)OCCNC(C)(C)C`, “inactive”.
`CNC(=O)[C@H]1O[C@@H](n2cnc3c(NCc4cc(Cl)ccc4OCc4cc(C)no4)ncnc32)[C@H](O)[C@@H]1N`: the Potency entry is “inactive”.
For `CC1COc2ccccc2N1` (stereo not given), the Potency result was “inactive”.
Still for that read-out and setting: to `CCCOC(OCCC)OCCC` belongs “inactive”; to `Cc1ccsc1/C=C/C1=NCCCN1C`, “inactive”; to `CCCCCCN`, “inactive”.
`CCCC/C=C/C=C\C=O`: the Potency result was “inactive”.
For the molecule `Nc1nnc(-c2cccc(Cl)c2Cl)c(N)n1`, the Potency result was “inactive”.
`CC(C)NCC(O)COc1cccc2[nH]ccc12` (stereo not given): the Potency entry is “inactive”.
For `CC1(C)S[C@@H]2[C@H](N=CN3CCCCCC3)C(=O)N2[C@H]1C(=O)O`, the Potency result is “inactive”.
In the case of `C=C(C)C(=O)OCCOP(=O)(O)OCCOC(=O)C(=C)C`, the Potency entry is “inactive”.
On to `CCCC/C=C\CCCCCCCCCC=O`, for which the Potency result is “inactive”.
Consider `COc1ccc(OC)c(Cl)c1`, for which the Potency result was “inactive”.
As for `CN(C)C(=O)CNC(=O)Cc1ccccc1`, the Potency entry is “inactive”.
As to `O=C1O[C@@H]2[C@@H](O)[C@H](O)O[C@@H]2[C@H]1O`, the Potency result is “inactive”.
On to `COC(=O)C1CC(=O)C(C(=O)OC)CC1=O` (stereo not given), for which the viability change, negative = cytotoxic is 14.4% [at 8.47 µM].
On to `Cc1ccc(S(=O)(=O)O)c(C)c1`, for which the Potency result is “inactive”.
As for `CC(C)(C)c1n[nH]c(=S)n(N)c1=O`, the Potency entry is “inactive”.
On to `O=S(=O)(O)CCN1CCN(CCO)CC1`, for which the Potency entry was “inactive”.
For `C#CC(C)N(C)C(=O)Nc1ccc(Cl)cc1` (stereo not given), the Potency result was “inactive”.
As for `OC[C@H](Cc1cccc(O)c1)[C@H](CO)Cc1cccc(O)c1`, the Potency entry is “inactive”.
Same read-out and setting: the result for `CN(C)c1ccc(C=O)cc1` reads “inactive”; that for `c1ccc2c(c1)ccc1c3ccccc3ccc21`, “inactive”; that for `C[C@H](N)[C@H](O)c1cccc(O)c1`, “inactive”.
Regarding `O=C1CCCC(=O)O1`, the Potency result is “inactive”.
As to `O=C(O)c1ccc(Cl)cc1Cl`, the Potency entry is “inactive”.
For `O=S(=O)(O)c1cc(O)c2ccc(Nc3ccccc3)cc2c1`, the Potency result is “inactive”.
With `CC(=O)Nc1cccc(C)c1`, the Potency entry was “inactive”.
Same read-out and setting: the result for `BrCc1cccc(Oc2ccccc2)c1` reads “inactive”.
For the molecule `CC(=O)/C=C/C1C(C)=CCC(C)C1(C)C` (stereo not given), the Potency result was “inactive”.
In the case of `CCCCCCCCCCl`, the Potency entry is “inactive”.
`c1ccc2nccnc2c1`: the Potency entry is “inactive”.
The same measure, in the same setting: to `O=C(O)CCSSCCC(=O)O` belongs “inactive”.
Still for that read-out and setting: to `CCC(C=O)CC` belongs “inactive”.
For the molecule `O=C(OCC1(COC(=O)c2cccnc2)CCCC(COC(=O)c2cccnc2)(COC(=O)c2cccnc2)C1O)c1cccnc1`, the Potency entry is “inactive”.
In the case of `NC(CO)C(=O)NNCc1ccc(O)c(O)c1O` (stereo not given), the Potency entry was “inactive”.
On to `CCCCCCCCC(=O)Cl`, for which the Potency entry is “inactive”.

Source of the values: PubChem BioAssay (Tox21).
